Experimental data published in PubChem BioAssay (NCI).
About 83,000 compounds went through this panel and 20% of them were active in at least one assay; those are over-represented in the sample as a whole.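 Single-concentration screen, 48 h exposure, 96-well plates. Endpoint: percent growth. Below 10 = active.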 Calls of active or inactive are those of the source.

System: OVCAR-5 ovarian
Assay: NCI-60 one-dose screen, 48 h (100 = growth as untreated, 0 = no growth, -100 = all killed)
Conditions: 10 µM unless noted
Experimental: Growth inhibition of the OVCAR-5 human tumor cell line is measured as a screen for anti-cancer activity. Cells are grown in 96 well plates and exposed to the test compound for 48 hours. Compounds are tested at a single concentration, which is 10^-5 M for most compounds. The reported endpoint is percent growth (GI% or GIPRCNT), where numbers from 0 - 100% represent growth inhibition, and numbers from -100% - 0 represent cell death. For example, a value of 40 represents 60% growth inhibition. A value of 0 means no net growth occurred over the course of the experiment. A value of -40 indicates 40% of cells at the beginning of the experiment died by the end of the experiment. A value of -100 means all cells are dead at the end of the experiment.
NCI-60 Human Tumor Cell Lines Screen was performed using the standard one-dose NCI protocol, which is described in more detail at https://dtp.cancer.gov/discovery_development/nci-60/default.htm.
Compounds with GIPRCNT values below 10 were considered active. Activity score was based on GIPRCNT using the following formula: […]
Score is 0 for GIPRCNT values of 100 or above, 50 for GIPRCNT values of 0, and 100 for GIPRCNT values of -100.

Q: Which growth does the source give for `CC(C)(C)Nc1nc2c(OCCc3ccccc3)cccn2c1-c1ccc([N+](=O)[O-])cc1` here?
A: 67.3% (inactive)

Q: `O=C(CSc1nnc(-c2cccs2)n1-c1ccccc1)Nc1ccccc1F` was tested. Which growth did it give?
A: 100% (inactive)

Q: Which growth does the source give for `COc1ccc2sc(NC(=O)CCCCCCNC(=O)C(O)(O)C(F)(F)F)nc2c1` here?
A: -0.588% (active)

Q: `Cc1ccc(N2CCN(C3=C(Cl)C(=O)c4ncccc4C3=O)CC2)cc1` was tested. Which growth did it give?
A: 110% (inactive)

Q: Which growth does the source give for `CC(C)=CCC[C@](C)(O)[C@H]1CC[C@]2(C)[C@@H]1CC[C@@H]1[C@@]3(C)CC[C@H](N)C(C)(C)[C@@H]3CC[C@]12C` here?
A: 108% (inactive)

Q: `Cc1ccc(NC(=O)/C=C/c2ccc(OCCCOc3ccc4c(C)cc(=O)oc4c3)cc2)cc1` was tested. Which growth did it give?
A: 91.6% (inactive)

Q: For `Cc1cccc(N2CCN(C3=C(Cl)C(=O)c4ncccc4C3=O)CC2)c1`, which growth is on record?
A: 111% (inactive)

Q: How did the growth turn out when `O=C(/C=C/c1ccc(F)cc1)Nc1cccc2cccnc12` was run?
A: 104% (inactive)

Q: With `Cc1ccc(C(=O)CSc2nc3ccccc3c(=O)n2C)cc1` as the molecule, how does the growth read?
A: 105% (inactive)

Q: How did the growth turn out when `N#Cc1cnc2ccc(-c3cnc4n[nH]nc4c3)cc2c1N1CCc2cc(F)c(Cl)cc21` was run?
A: 31.6% (inactive)

Q: `N#Cc1c(-c2cccs2)cc(-c2cnccn2)nc1SCC(=O)N/N=C/c1ccncc1` was tested. Which growth did it give?
A: 114% (inactive)

Q: How did the growth turn out when `c1ccc(-c2cn3c(-c4c[nH]c5ccccc45)csc3n2)cc1` was run?
A: 87.8% (inactive)

Q: Which growth does the source give for `NS(=O)(=O)c1cccc(Nc2nc(SCC(=O)c3ccc(Cl)cc3)nc3c2CCC3)c1` here?
A: 103% (inactive)

Q: How did the growth turn out when `CCCCc1nc2c(N)nc3ccccc3c2n1Cc1ccc(OC)cc1` was run?
A: 82.4% (inactive)

Q: Which growth does the source give for `CN(C)CCNc1ccc2ncc(C#Cc3cncc(C(=O)Nc4ccc(CN5CCN(C)CC5)c(C(F)(F)F)c4)c3)n2n1` here?
A: 11.4% (inactive)

Q: `NS(=O)(=O)c1nnc(/N=C/c2c(O)[nH]c3ccccc23)s1` was tested. Which growth did it give?
A: 121% (inactive)

Q: `CCN(CC)c1ccc(/C=N/NC(=O)c2ccc(NS(C)(=O)=O)cc2)cc1` was tested. Which growth did it give?
A: 49.4% (inactive)

Q: How did the growth turn out when `N#Cc1c(-c2cccs2)c(C#N)c(=O)n(Cc2nc3ccccc3[nH]2)c1N` was run?
A: 116% (inactive)

Q: With `CC1=C(C)C(=O)C(Nc2cccc(C(=O)OC(C)(C)C)c2)=CC1=O` as the molecule, how does the growth read?
A: 98.3% (inactive)

Q: How did the growth turn out when `COc1ccc(CC(C)=C(c2ccc(OCCN3CCCC3)cc2)c2ccc(OCCN3CCCC3)cc2)cc1` was run?
A: -91.1% (active)

Q: Which growth does the source give for `CC1=C(C)C(=O)C(Nc2ccc(C)c(C)c2)=C(Br)C1=O` here?
A: 111% (inactive)

Q: With `Cc1ccc(-c2nc(SCC(=O)c3ccccc3)nc(Nc3ccc(S(N)(=O)=O)cc3)c2C#N)cc1` as the molecule, how does the growth read?
A: 97.3% (inactive)

Q: With `C[C@@H]1OCC2(CCN(c3cnc(C(=O)Nc4cc(F)cc5cccnc45)cn3)CC2)[C@@H]1N` as the molecule, how does the growth read?
A: 80% (inactive)

Q: Which growth does the source give for `O=C(CCCCCCNC(=O)C(O)(O)C(F)(F)F)Nc1ccc(Br)cc1` here?
A: 5.89% (active)

Q: Which growth does the source give for `COc1ccc2c(c1)c(/C=N/Nc1ccnc3cc(Cl)ccc13)cn2C` here?
A: -87.3% (active)

Q: With `C[C@H](Nc1ncnc2ccc(-c3cnc(Cl)c(NS(C)(=O)=O)c3)cc12)c1ccccc1` as the molecule, how does the growth read?
A: -14.9% (active)

Q: `CC[C@]12C=CCN3CC[C@]4(C(=C(C(=O)OC)C1)Nc1cc5c(cc14)[C@@H]1[C@H](O5)[C@@H](O)[C@@]4(CC)CC(C(=O)OC)=C5Nc6cc(O)ccc6[C@@]56CCN1C46)C32` (stereo not given in full) was tested. Which growth did it give?
A: 20.7% (inactive)

Q: For `CC[C@H](CC[C@@H](C)[C@H]1CC[C@H]2[C@@H]3CC(=O)C4=CC(=O)/C(=C/c5ccc([N+](=O)[O-])cc5)C[C@]4(C)[C@H]3CC[C@]12C)C(C)C`, which growth is on record?
A: 105% (inactive)

Q: How did the growth turn out when `O=C(Nc1cccc(Cl)c1)Nc1nc2cc([N+](=O)[O-])ccc2o1` was run?
A: 75.5% (inactive)

Q: For `Cc1ccc(C(=O)Nc2ccc(CNCCN3CCOCC3)c(C(F)(F)F)c2)cc1C#Cc1cnc2cccnn12`, which growth is on record?
A: 33.5% (inactive)

Q: `O=C(CSc1nnc(-c2ccc(Cl)cc2)n1-c1ccccc1)Nc1cccc(F)c1` was tested. Which growth did it give?
A: 41.9% (inactive)

Q: With `CCS(=O)(=O)Nc1ccc(C(=O)CC2(O)C(=O)Nc3ccccc32)cc1` (stereo not given) as the molecule, how does the growth read?
A: 102% (inactive)

Q: How did the growth turn out when `CCOC(=O)c1cccc(NC2=C(Cl)C(=O)c3nc(C)ccc3C2=O)c1` was run?
A: 104% (inactive)

Q: Which growth does the source give for `Cc1ccc2c(n1)C(=O)C(Cl)=C(Nc1ccc(C)c(C)c1)C2=O` here?
A: 91.6% (inactive)

Q: `CCCCCCNC(=O)Oc1ccc(/C(=C(/C)c2ccc(OC)cc2)c2ccc(OCCN3CCCCCC3)cc2)cc1` was tested. Which growth did it give?
A: 61.1% (inactive)

Q: Which growth does the source give for `N#C/C(=C\c1ccc(-c2ccc(Cl)c(Cl)c2)o1)C(=O)Nc1ncc(Cc2ccc(Cl)cc2)s1` here?
A: 45.7% (inactive)

Q: Which growth does the source give for `C#Cc1cc(OC)c(C(=O)Nc2ccc(F)cc2C(=O)Nc2cccc(S(=O)(=O)C(F)(F)F)c2)cn1` here?
A: -33.2% (active)

Q: Which growth does the source give for `CN1CCN(Cc2ccc(NC(=O)c3cncc(C#Cc4cnc5ccc(N)nn45)c3)cc2C(F)(F)F)CC1` here?
A: 32% (inactive)

Q: With `COc1ccc(-c2c(C(N)=O)c(N)n(Cc3nc4ccccc4[nH]3)c(=O)c2C#N)c(OC)c1` as the molecule, how does the growth read?
A: 110% (inactive)

Q: With `C(=N\Nc1nc(N/N=C/c2ccc3c(c2)OCO3)nc(N2CCCCC2)n1)/c1ccc2c(c1)OCO2` as the molecule, how does the growth read?
A: 118% (inactive)
